From PubChem BioAssay
Most compounds without a hit are left out; they make up all but 12% or so of the library.
G9a block – qHTS Assay for Inhibitors of Histone Lysine Methyltransferase G9a; AID 504332, 2011; G9a H3K9 monomethylation, AlphaScreen, 2 h; 8.8% of 350,000 active; Potency, µM (top dose mostly 102 µM), without a hit: at the top dose activity, negative = inhibition, actives largely listed as inhibitors; Histone-lysine N-methyltransferase EHMT2 (Homo sapiens), Q96KQ7; further: potency means the concentration at half of the fitted maximal effect; on the % scale 0 is the no-effect control and ±100 the full control effect; nearly all actives have a fitted effect of over 75% in size
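Quantitative HTS format: methyltransferase activity on a biotin-tagged H3K9 peptide is measured by AlphaScreen, using a rabbit anti-monomethyl-H3K9 antibody with streptavidin donor and anti-IgG acceptor beads. Final levels are 20 nM enzyme, 500 nM peptide, 20 uM SAM; 2 h RT.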
PLK1 PBD inh – qHTS for Inhibitors of PLK1-PDB (polo-like kinase 1 - polo-box domain): Primary Screen; AID 720504, 2013; Potency, µM, inactives show max response, negative = inhibition, usual class: inhibitors; 2.8% of 360,000 active; Plk1 PBD binding of FITC phosphopeptide, fluorescence polarization; further: potency means the concentration at half of the fitted maximal effect; series mostly up to about 57 µM; on the % scale 0 is the no-effect control and ±100 the full control effect; nearly all actives have a fitted effect of over 65% in size
HP1b binding inh – HTS for Inhibitors of HP1-beta Chromodomain Interactions with Methylated Histone Tails. Chromobox protein homolog 1 (Homo sapiens), P83916. AlphaScreen HP1-beta / biotin-H3K9me3 peptide binding. Potency, µM (titrated, usually from 114 µM), for the others: at the highest dose activity change, negative = inhibition, hits mostly inhibitors. 0.56% of 390,000 active; further: potency means the concentration at half of the fitted maximal effect; nearly all actives have a fitted effect of over 70% in size
Target sequence (P83916 whole entry, looked up): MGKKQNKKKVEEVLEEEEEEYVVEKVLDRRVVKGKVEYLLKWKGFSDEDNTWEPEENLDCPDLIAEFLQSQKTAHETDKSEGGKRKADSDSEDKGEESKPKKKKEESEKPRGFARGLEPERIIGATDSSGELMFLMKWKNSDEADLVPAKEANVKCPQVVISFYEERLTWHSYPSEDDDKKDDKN
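HP1-beta protein (50 nM final) preincubated 30 min at room temperature with biotinylated H3(1-18)K9me3 peptide (50 nM) in PBS pH 7.4, 0.01% Tween-20, then compound added for 30 min. AlphaScreen streptavidin donor/nickel chelate acceptor beads (10 ug/mL final), 30 min dark, luminescence read.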
BAZ2B block – qHTS Assay for Inhibitors of BAZ2B | Bromodomain adjacent to zinc finger domain protein 2B (Homo sapiens), Q9UIF8 | AlphaScreen BAZ2B-H3K14Ac peptide displacement | Potency, µM (highest dose often 114 µM), inactives show at the top dose activity change, negative = inhibition, actives largely listed as inhibitors | 4.4% of 360,000 active | AID 504333, 2011; further: potency means the concentration at half of the fitted maximal effect; on the % scale 0 is the no-effect control and ±100 the full control effect; nearly all actives have a fitted effect of over 60% in size
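Complex of BAZ2B and biotin-H3K14Ac (50 nM apiece) forms over 30 min at RT, then faces library compounds up to 110 uM for another 30 min; AlphaScreen beads added, 20 min dark incubation, luminescence read.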
PI5P4K alpha inh – qHTS for Inhibitors of phosphatidylinositol 5-phosphate 4-kinase (PI5P4K); Phosphatidylinositol 5-phosphate 4-kinase type-2 alpha (Homo sapiens), P48426; PI5P4Kalpha enzyme, ADP-Glo luminescence, 60 min; active compounds read low; max response, %; 1.2% of 330,000 active; AID 652105, 2013; active means max response of -50% or lower; inconclusive means between -30% and -50%; inactive means -30% or higher; further: value at the top dose of about 77 µM; on the % scale 0 is the no-effect control and ±100 the full control effect
Target sequence (P48426 whole entry, looked up): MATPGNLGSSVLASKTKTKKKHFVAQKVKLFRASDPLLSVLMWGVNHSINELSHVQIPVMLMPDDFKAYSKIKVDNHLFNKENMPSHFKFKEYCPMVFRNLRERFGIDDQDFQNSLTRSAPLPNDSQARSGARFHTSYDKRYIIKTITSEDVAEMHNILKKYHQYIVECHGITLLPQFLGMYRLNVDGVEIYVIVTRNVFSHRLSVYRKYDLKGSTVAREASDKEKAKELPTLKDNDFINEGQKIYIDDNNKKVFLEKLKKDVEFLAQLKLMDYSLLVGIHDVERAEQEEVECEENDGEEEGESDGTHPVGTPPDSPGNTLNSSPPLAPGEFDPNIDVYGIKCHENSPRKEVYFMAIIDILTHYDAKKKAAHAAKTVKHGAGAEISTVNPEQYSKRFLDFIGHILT
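Luminescence from ADP-Glo served as readout of PI5P4Kalpha activity in a qHTS format. Reaction: enzyme, substrate, compound, ATP at 5 microM final, 60 min at RT.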
JMJD2A Tudor inh – qHTS Assay for Inhibitors of JMJD2A-Tudor Domain. Lysine-specific demethylase 4A (Homo sapiens), O75164. AlphaScreen JMJD2A-Tudor / H3K4me3 peptide binding. Potency, µM (titrated, usually from 114 µM), inactives show at the highest dose activity change, negative = inhibition, actives largely listed as inhibitors. 4.4% of 390,000 active; further: potency means the concentration at half of the fitted maximal effect; on the % scale 0 is the no-effect control and ±100 the full control effect; nearly all actives have a fitted effect of over 50% in size
* hit, by the source's call; [ ] = another dose, or the depositor's remark. Unless noted, the call rests on the fitted dose curve; in most records, active means well fitted curve in the direction sought with a large enough effect; inconclusive means small, poorly fitted or top-dose-only effect, or another doubt; inactive means no such curve, though single readings can be large; an effect the other way counts as inactive or inconclusive.

How did COC(=O)c1ccccc1NC(=O)CNc1cc(OC)c(OC)cc1C do in these assays?
G9a block: 20µM*; PLK1 PBD inh: -7.3%; HP1b binding inh: -23.2%; BAZ2B block: 44.7µM*; PI5P4K alpha inh: -4.8; JMJD2A Tudor inh: inconclusive

How did COc1cc(C2c3cc4c(cc3OC(N3CCCCC3)C2C)OCO4)cc(OC)c1O (stereo not given) do in these assays?
PLK1 PBD inh: -0.2%; HP1b binding inh: 17.8%; PI5P4K alpha inh: 16.4; JMJD2A Tudor inh: -13.9%

Results for O=C(c1ccccc1)C(O)C(c1ccccc1)N1CCOCC1 (stereo not given) ?
G9a block: -0.4%; PLK1 PBD inh: 0.3%; HP1b binding inh: 35.1%; BAZ2B block: -11.0%; PI5P4K alpha inh: -7.6; JMJD2A Tudor inh: -12.1%

How did COC(=O)CCCN1C(=O)c2cccc3cccc(c23)C1=O do in these assays?
G9a block: 48.8%; PLK1 PBD inh: -10.2%; HP1b binding inh: 46.7%; BAZ2B block: 44.7µM*; PI5P4K alpha inh: 0.2; JMJD2A Tudor inh: -9.0%

Results for Cc1ccc2c(c1)c1c3n2CCN(C=O)C3CCC1 (stereo not given) ?
G9a block: 50.1µM*; PLK1 PBD inh: -19.5%; HP1b binding inh: -15.5%; BAZ2B block: inconclusive; PI5P4K alpha inh: 15.9; JMJD2A Tudor inh: inconclusive

How did C[C@H](NC(=O)c1ncn2c1C(=O)NC[C@@H]2C)C(=O)OC(C)(C)C do in these assays?
PLK1 PBD inh: 4.4%; PI5P4K alpha inh: -2.9

Results for O=C(CSc1nc(-c2ccco2)nc2cc(=O)[nH]n12)Nc1ccccc1Cl ?
G9a block: -4.4%[59 µM]; HP1b binding inh: 22.6%; BAZ2B block: -16.1%; JMJD2A Tudor inh: -3.2%

What do the screens show for `O=C(O)c1ccccc1Nc1ccccc1C(=O)O`?
G9a block: 79.4µM*; PLK1 PBD inh: -7.5%; HP1b binding inh: -5.5%; BAZ2B block: -9.4%; JMJD2A Tudor inh: inconclusive

What do the screens show for `O=[N+]([O-])CC(c1ccc(F)cc1)c1c[nH]c2ccccc12` (stereo not given)?
G9a block: 2.0%; PLK1 PBD inh: 6.0%; HP1b binding inh: 16.0%; BAZ2B block: -4.5%; PI5P4K alpha inh: 3.9; JMJD2A Tudor inh: -18.5%

Results for O=C(CSc1nnnn1-c1ccccc1)NC(=O)Cc1ccccc1 ?
G9a block: 13.0%[12.7 µM]; PLK1 PBD inh: 4.9%; HP1b binding inh: 32.7%; BAZ2B block: 9.0%; PI5P4K alpha inh: -1.8; JMJD2A Tudor inh: 11.1%

What do the screens show for `O=C(CCn1cccn1)NCc1ccc(Cl)cc1`?
G9a block: 7.3%[59 µM]; HP1b binding inh: 29.5%; BAZ2B block: 1.7%; JMJD2A Tudor inh: -1.3%

What do the screens show for `Cc1ccc(NC(=O)CC2SC(=O)N(c3ccccc3)C2=O)cc1` (stereo not given)?
G9a block: inconclusive; PLK1 PBD inh: 6.7µM*; HP1b binding inh: 8.3%; BAZ2B block: -6.1%; PI5P4K alpha inh: -0.8; JMJD2A Tudor inh: -20.5%

What do the screens show for `CCn1c2ccccc2c2cc(CN3CCN(S(=O)(=O)Cc4ccccc4)CC3)ccc21`?
G9a block: 7.08µM*; PLK1 PBD inh: 1.6%; HP1b binding inh: inconclusive; BAZ2B block: 79.4µM*; PI5P4K alpha inh: 1.4; JMJD2A Tudor inh: 1µM*

Results for Cc1cccc(NC(=S)Nc2ccc(N3CCOCC3)cc2)c1C ?
G9a block: 39.8µM*; PLK1 PBD inh: -16.6%; HP1b binding inh: 3.3%; BAZ2B block: -30.3%; PI5P4K alpha inh: 21.4; JMJD2A Tudor inh: 4.3%[57.1 µM]

What do the screens show for `Cc1cccc(NCc2ccc(O)c3ncccc23)c1C`?
G9a block: 0.398µM*; PLK1 PBD inh: 5.97µM*; HP1b binding inh: -4.4%; BAZ2B block: 56.2µM*; PI5P4K alpha inh: inconclusive; JMJD2A Tudor inh: inconclusive

Results for Cc1ccc(C)c(-n2c(SCC(N)=O)nnc2-c2ccccn2)c1 ?
G9a block: inconclusive; PLK1 PBD inh: -4.3%; HP1b binding inh: 24.5%; BAZ2B block: 17.8µM*; PI5P4K alpha inh: -1.6; JMJD2A Tudor inh: 79.4µM*

What do the screens show for `CCCC(=Nc1ccccc1OC)C1=C(O)CC(c2ccccc2)CC1=O` (stereo not given)?
G9a block: inconclusive; PLK1 PBD inh: 6.1%; HP1b binding inh: 22.4%; BAZ2B block: -37.7%; PI5P4K alpha inh: 3.4; JMJD2A Tudor inh: -6.3%

Results for COc1ccc(S(=O)(=O)N2CCN(C(=O)c3ccccc3Cc3ccccc3)CC2)cc1OC ?
PLK1 PBD inh: 0.1%; PI5P4K alpha inh: -5.1

How did Cc1ccc(C(c2sc3nc(-c4ccco4)nn3c2O)N2CCN(Cc3ccccc3)CC2)cc1 (stereo not given) do in these assays?
G9a block: inconclusive; HP1b binding inh: 18.7%; BAZ2B block: inconclusive; JMJD2A Tudor inh: inconclusive

How did COc1ccccc1C(=O)NC1CCN(C(=O)Nc2ccc(F)cc2)CC1 do in these assays?
G9a block: 29.0%; PLK1 PBD inh: -13.6%; HP1b binding inh: 25.4%; BAZ2B block: 9.2%; PI5P4K alpha inh: 8.6; JMJD2A Tudor inh: 0.7%

How did O=C(CN1CCN(S(=O)(=O)c2ccc(F)c(Cl)c2)CC1)N1CCOCC1 do in these assays?
G9a block: 1.12µM*; PLK1 PBD inh: 2.7%; HP1b binding inh: 39.0%; BAZ2B block: -2.8%; PI5P4K alpha inh: 3.9; JMJD2A Tudor inh: 10.7%

What do the screens show for `CC(=O)Nc1ccc(NC(=O)CCn2nnc3ccccc32)cc1`?
PLK1 PBD inh: 18.9µM*; HP1b binding inh: inconclusive; BAZ2B block: 17.7%; PI5P4K alpha inh: -24.7; JMJD2A Tudor inh: inconclusive

Results for O=C(COC(=O)C12CC3CC(CC(C3)C1)C2)NCC1CCCO1 (stereo not given) ?
HP1b binding inh: 32.0%; JMJD2A Tudor inh: -12.1%

What do the screens show for `COc1cc(NC(=O)C(C)(C)C)c(C(=O)OCC(=O)Nc2cc(C)on2)cc1OC`?
PLK1 PBD inh: 3.7%; PI5P4K alpha inh: 8.3

How did COc1ccc(N2CCN(C(=O)c3cc(=O)c4ccc(C)cc4o3)CC2)cc1 do in these assays?
G9a block: 21.1%[0.501 µM]; PLK1 PBD inh: -15.2%; HP1b binding inh: 2.4%; BAZ2B block: inconclusive; PI5P4K alpha inh: -5.8; JMJD2A Tudor inh: -34.2%

Results for CCN1CCCC1CNC(=O)c1cc(S(=O)(=O)N(C)C)ccc1Cl (stereo not given) ?
G9a block: -12.8%; PLK1 PBD inh: 1.6%; HP1b binding inh: 25.6%; BAZ2B block: -0.1%; PI5P4K alpha inh: 2.8; JMJD2A Tudor inh: -4.1%

How did CC(C)c1ccc(OCC(O)CN2CCN(c3ccccc3)CC2)cc1 (stereo not given) do in these assays?
G9a block: inconclusive; PLK1 PBD inh: 4.3%; HP1b binding inh: -5.9%; BAZ2B block: 56.2µM*; PI5P4K alpha inh: 13.4; JMJD2A Tudor inh: -35.9%
